Test results as given in ChEMBL document CHEMBL3988442, “University of Dundee, Small-Polar-MMV Screening Library” (2021).
The whole screen tested about 69,000 compounds, of which about 420 (0.61%) showed an effect of 50% or more. The entries come from a sample that favours strong results as a whole.

biological target: T1, Histidine--tRNA ligase (Leishmania infantum) (UniProt A4I591); assay: Leishmania infantum Histidine tRNA synthetase (LdHisRS); type: functional; design: scale not given: in the data most compounds retested in dose-response had high values; settings: 30 µM
T1 sequence (whole entry): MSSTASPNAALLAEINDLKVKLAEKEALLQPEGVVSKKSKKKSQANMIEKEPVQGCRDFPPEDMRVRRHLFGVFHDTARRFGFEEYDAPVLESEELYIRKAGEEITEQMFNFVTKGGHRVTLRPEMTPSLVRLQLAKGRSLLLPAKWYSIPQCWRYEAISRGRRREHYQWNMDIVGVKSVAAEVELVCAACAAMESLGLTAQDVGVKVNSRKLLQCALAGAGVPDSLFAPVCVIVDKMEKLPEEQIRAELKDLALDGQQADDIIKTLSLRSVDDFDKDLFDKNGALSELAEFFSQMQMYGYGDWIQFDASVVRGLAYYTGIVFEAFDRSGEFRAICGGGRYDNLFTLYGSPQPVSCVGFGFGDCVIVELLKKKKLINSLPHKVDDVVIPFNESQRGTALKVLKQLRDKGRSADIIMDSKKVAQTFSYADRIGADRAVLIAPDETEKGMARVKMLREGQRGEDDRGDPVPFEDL

Point of comparison: `Cc1nc(CN(C)C2CCN(Cc3ccc4ccccc4n3)C2)no1` (stereo not drawn), Percent Effect 53.1%. Against it:
- CN(C)C[C@@H]1C[C@@H]2CN(C(=O)c3ccoc3)CC[C@@H]2N1CC1CC1 — lower, 7.32%
- NC(=O)N1C[C@H](NC(=O)c2cscn2)[C@@H]2OCCC[C@@H]21 — lower, 13.6%
- CC(C)CC(=O)N1CC[C@H]2N(C)CC[C@@]2(C(=O)Nc2cccnc2)CC1 — lower, 11.7%
- Cn1cc(C(=O)Nc2cccc(F)c2)ccc1=O — lower, 26.5%
- CCCn1cc(NC(=O)c2ccncc2)ccc1=O — higher, 104%
- Cn1cc(NC(=O)Nc2cccc3cccnc23)ccc1=O — higher, 114%
- CCCn1cc(NC(=O)c2ccc(S(C)(=O)=O)cc2)ccc1=O — higher, 94.6%
- CN(C)C(=O)Cc1ccccc1NCc1cccc2cccnc12 — lower, 13.6%
- CCN(CC)C(CNC(=O)c1ccc(S(C)(=O)=O)cc1)c1ccco1 (stereo not drawn) — lower, 19.2%
- COC(=O)N1CCCN(C(=O)c2cccc3cccnc23)CC1 — lower, 8.26%
- CCCN1CCC(NC(=O)Nc2ccc(OC)c(OC)c2)CC1 — lower, 1.33%
- CCCn1cc(NC(=O)c2ccc(NC(=O)NC3CC3)cc2)ccc1=O — higher, 92.8%
- O=C(Nc1ccc(CCN2CCSCC2)cc1)NC1CC1 — lower, 16.4%
- CCCn1cc(NC(=O)c2ccc(N(C)CC)cc2)ccc1=O — lower, 31.5%
- O=C(Nc1ccc2c(ccn2CCN2CCOCC2)c1)c1ccncc1 — lower, 25.7%
- COCC1(CNC(=O)[C@@]23CNC[C@@H]2CN(C2CCCC2)C3)CC1 — lower, 12.8%
- CS(=O)(=O)N1C[C@H](NC(=O)c2ccno2)[C@@H]2OCCC[C@@H]21 — lower, 10%
- COc1ccc(CN2C[C@@H]3OCCN(C)[C@@H]3C2)cc1 — lower, 19.3%
- Cc1nc([C@@H]2C[C@H]3CN(Cc4scnc4C)C[C@H]3O2)no1 — lower, 17.1%
- Cn1cc(C(=O)N[C@H]2CN(Cc3nccs3)[C@@H]3CCCO[C@H]23)cn1 — lower, 28.6%
- Fc1cnc(N2C[C@H]3CCC[C@@]3(COc3ccccn3)C2)nc1 — lower, 0%
- CC(=O)N1CCO[C@@H]2CN(Cc3cccc(Cl)c3)C[C@@H]2C1 — lower, 15.3%
- COc1cccc(CN2C[C@@H]3COC[C@]3(COc3cccnc3)C2)c1 — lower, 19.3%
- c1ccc(OC2COC3(CCN(Cc4ccccn4)CC3)C2)cc1 (stereo not drawn) — lower, 15%
- Cc1cccc(CN2CCS(=O)(=O)[C@@H]3CCN(C(=O)C4CC4)CC[C@@H]32)n1 — lower, 5.26%
- CCS(=O)(=O)c1cccc(C(=O)Nc2cccc3c2C(=O)N(C)C3=O)c1 — lower, 21.5%
- CCCn1cc(NC(=O)c2ccc(S(=O)(=O)CC)cc2)ccc1=O — higher, 114%
- Cn1cc(NC(=O)c2cccc3cccnc23)ccc1=O — lower, 20.5%
- CCCn1cc(NC(=O)c2cccc3cccnc23)ccc1=O — higher, 75.9%
- CN1CCC/C1=N\S(=O)(=O)c1ccc(NC(=O)c2ccc(F)cc2)cc1 — lower, 15.6%
- CCCn1cc(NC(=O)c2cccnc2O)ccc1=O — lower, 17.1%
- O=C(C[C@@H]1COC[C@H]2CN(Cc3ccccc3)C[C@@H]12)N1CCCC1 — lower, 23.1%
- CN1[C@@H](C(=O)NCC2CC2)C[C@@H]2CN(Cc3ccco3)C[C@@H]21 — lower, 17.1%
- CCOC(=O)[C@]12CCCN(Cc3nccs3)C[C@H]1CN(C(C)=O)C2 — lower, 10.7%
- O=C([C@@H]1CC[C@@H]2[C@@H](CCN2CCOCc2ccccc2)O1)N1CCCC1 — lower, 16%
- CN(C)C(=O)CN1C[C@@H]2CC[C@H](C1)N(Cc1ccc3nsnc3c1)C2 — lower, 11.3%
- Cc1cnc(N2CC[C@@H]3O[C@@H](COCc4ccccn4)CC[C@@H]32)nc1 — lower, 13%
- COc1cccc(CNCc2ccnc(N3CCOCC3)c2)c1OC — lower, 7.14%
- CCOc1cccc(C2CC(=O)NCc3nc(N4CCCC4)sc32)c1 (stereo not drawn) — lower, 24.7%
- CC(C)Oc1ccccc1C1CC(=O)Nc2nc(N3CCOCC3)sc21 (stereo not drawn) — higher, 97.5%
- CC(C)Oc1ccccc1C1CC(=O)Nc2c1cnn2C (stereo not drawn) — lower, -14.3%
- COc1cccc(CNc2nc(N3CCOCC3)ns2)c1OC — lower, 13.5%
- COc1ccccc1C1CC(=O)Nc2c1c(=O)[nH]n2C1CCCC1 (stereo not drawn) — lower, 14.3%
- COc1ccccc1C1CC(=O)Nc2nc(N3CCCCC3)sc21 (stereo not drawn) — higher, 118%
- COc1ccccc1C1CC(=O)Nc2c1c(=O)[nH]n2C(C)C (stereo not drawn) — lower, 16.5%
- COc1cccc(C2CC(=O)Nc3nc(N4CCCCC4)sc32)c1OC (stereo not drawn) — higher, 120%
- O=c1[nH]nc(-c2cccs2)c2sc(N3CCOCC3)nc12 — lower, 11.9%
- COc1cccc(C2CC(=O)Nc3nc(N4CCOCC4)sc32)c1OC (stereo not drawn) — higher, 111%
- CCn1ncnc1C1CC(=O)NCc2nc(N3CCCC3)sc21 (stereo not drawn) — lower, 15.7%
- Cc1cccc(CN2C(=O)CC[C@@H]3[C@H]2CCN3Cc2ccc(C)s2)n1 — lower, 8.03%
- CC1=N[C@@]2(CC[C@@H]3CN(S(=O)(=O)N(C)C)C[C@@H]32)C(=O)N1CC(C)C — lower, 9.02%
- CC(=O)N1CC[C@H]2CC(=O)N(CCc3c[nH]cn3)CC[C@H]2C1 — lower, 9.46%
- Cc1ncc(C(=O)N2CC[C@@]3(O)CCN(C(=O)N(C)C)C[C@H]3C2)cn1 — lower, 10.6%
- O[C@@]1(CN2CCN(Cc3ccncc3)CC2)CCCN2CCCC[C@@H]21 — lower, 20%
- Cn1ncc2c1NC(=O)CC2c1ccccc1Br (stereo not drawn) — lower, -2.5%
- COc1cccc(C2CC(=O)Nc3nc(N)sc32)c1OC (stereo not drawn) — higher, 91.4%
- COc1cccc(C2C3=C(COC3=O)Nc3[nH]nc(C)c32)c1OC (stereo not drawn) — lower, 16.7%
- O=C1CC(c2ccccc2Br)c2sc(N3CCOCC3)nc2N1 (stereo not drawn) — higher, 87.5%
- COc1cccc([C@@H]2N[C@H](c3nccs3)Cc3ccsc32)c1OC — lower, 9.86%
- O=C1CC(c2ccccc2C(F)(F)F)c2sc(N3CCOCC3)nc2N1 (stereo not drawn) — lower, 5%
- Cc1ccc(C(=O)N2[C@@H]3CC[C@H]2CN(C)C(=O)C3)c(=O)[nH]1 — lower, 15.9%
- CN1[C@@H](C(=O)NCC2CC2)C[C@H]2CN(Cc3cccc(C#N)c3)C[C@H]21 — lower, 17.4%
- CN(C)CCN1C(=O)C[C@@H]2[C@@H]1CCN2S(=O)(=O)c1ccccc1 — lower, 13.6%
- O=C(N[C@@H]1CN(Cc2ccc3c(c2)OCO3)[C@@H]2CCCO[C@@H]21)C1CC1 — lower, 7.55%
- O=C1CC[C@H]2CN(c3ncc(F)cn3)CC[C@H]2N1CCc1ccccn1 — lower, 4.84%
- Cc1csc(N2CCN(C(=O)CCC(=O)c3ccc(C)s3)CC2)n1 — lower, 50%
- Cc1csc(N2CCN(C(=O)c3ccc(C)s3)CC2)n1 — lower, 11.4%
- Cc1csc(N2CCN(C(=O)Cc3ccc(C)s3)CC2)n1 — lower, 35.7%
- COCCN1CCO[C@@H]2CN(C(=O)COc3ccc(C)cc3)C[C@@H]2C1 — lower, 10.3%
- Cc1cc(C(=O)N2CC[C@@H]3CO[C@@H](CN4CCCC4)[C@@H]3C2)no1 — lower, -2.63%
- CCCn1nc2c(cc1=O)CN(CCCS(N)(=O)=O)CC2 — higher, 61.9%
- CCCn1nc2c(cc1=O)CN(CCN1CCCC1=O)CC2 — lower, 23.7%
- CCn1nc2c(cc1=O)CN(CCCN1CCCC1=O)CC2 — lower, 30.7%
- CCCn1nc2c(cc1=O)CN(CCCN1CCCC1=O)CC2 — lower, 52.4%
- CCCn1nc2c(cc1=O)CN(CCS(C)(=O)=O)CC2 — lower, 40.5%
- CCCn1nc2c(cc1=O)CN(CC(=O)Nc1ccncc1)CC2 — lower, 25%
- CN(C)C(=O)CO[C@H]1CN(Cc2ccccc2)[C@@H]2CCCO[C@H]12 — lower, 20.6%
- CC(C)(C)CC(=O)N1CC[C@H]2NC(=O)N(Cc3ccccc3)C(=O)[C@H]21 — lower, 30.6%
- Cc1ncsc1CN1CC[C@H]2OCC[C@@]2(C(=O)NC(C)C)C1 — lower, -0.971%
- CO[C@@H]1CC[C@H]2[C@H]1OCCN2Cc1ccc(F)c(F)c1 — lower, 8.33%
- c1cnn(CCCO[C@@H]2CN(C3CCOCC3)[C@@H]3CCCO[C@@H]32)c1 — lower, 15.3%
- Cc1noc(CNc2c(N3CCCC3)cccc2N2CCCC2)n1 — lower, 6.67%
- Cc1noc(C)c1CNc1c(N2CCCC2)cccc1N1CCCC1 — higher, 84%
- COc1ccccc1N1CCC(NCc2c(C)noc2C)C1 (stereo not drawn) — lower, 7.14%
- Cc1noc([C@@H]2C[C@H]3CN(CC4CCOCC4)C[C@H]3O2)n1 — lower, 10.5%
- CO[C@H]1CCN(C(=O)c2ccsc2)[C@@H]2CN(CC3CC3)C[C@H]12 — lower, 5.77%
- Cc1nc(CN(C)C2CCN(Cc3nc4ccccc4s3)C2)no1 (stereo not drawn) — lower, 25.8%
- CC(=O)N(Cc1noc(C)n1)C1CCN(Cc2ccc(C#N)cc2)C1 (stereo not drawn) — lower, 17.1%
- Cc1nc(CN(C)C2CCN(Cc3nc4ccccc4n3C)C2)no1 (stereo not drawn) — lower, 10.3%
- CC(=O)N(Cc1noc(C)n1)C1CCN(Cc2ccccc2C#N)C1 (stereo not drawn) — lower, 2.7%
- CC(=O)N(Cc1noc(C)n1)C1CCN(Cc2cccc(C#N)c2)C1 (stereo not drawn) — higher, 63.2%
- Cc1cnc(N2C[C@@H]3[C@@H](C(=O)NCC(C)C)CCS(=O)(=O)[C@@H]3C2)nc1 — lower, 12.3%
- CN1[C@H](Cn2cncn2)C[C@@H]2CN(C3CCOCC3)CC[C@@H]21 — lower, 20%
- Cc1n[nH]c(C)c1CN1CC[C@@H]2[C@@H](CCC(=O)N2CCc2c[nH]cn2)C1 — lower, 19.4%
- CC(C)CNC(=O)N1C[C@H]2C[C@H](C(=O)NCc3ccccc3)[C@@H](C1)O2 — lower, 14.6%
- O=c1c2cnc(N3CCCC3)nc2ccn1-c1cccc(F)c1 — lower, 13.3%
- O=c1c2cnc(N3CCCCC3)nc2ccn1-c1ccccc1 — lower, 7.77%
- O=c1c2cnc(N3CCOCC3)nc2ccn1-c1ccccc1 — lower, 50%
- COc1cc(CCO)c(OC)c2c1OCO2 — lower, 51.7%
- COc1cc(CO)c(OC)c2c1OCO2 — lower, 18.3%
- COc1cc(CCC(C)O)c(OC)c2c1OCO2 (stereo not drawn) — lower, 0%
- Cc1noc([C@H]2C[C@H]3OCC[C@H]3N(S(C)(=O)=O)C2)n1 — lower, -20.2%
- COC(=O)c1ccc(OC)c(Cn2cc(Br)cn2)c1 — lower, 1.12%
- CCn1cc(C(=O)Nc2cc(C(=O)OC)ccc2C(=O)OC)cn1 — lower, 10.3%
- COC(=O)c1ccc(OC)c(Cn2cc(N)cn2)c1 — lower, 50.6%
- CNC(=O)[C@@H]1[C@@H](c2ccccc2)CN2CCN(Cc3ccccn3)C[C@H]12 — lower, 8.16%
- CSCC(=O)N1C[C@H]2CC[C@@H]1CN(Cc1ccccc1)C2 — lower, 26.9%
- CN(Cc1ccco1)[C@@H]1CN(Cc2cccs2)C[C@@H]2CCCO[C@@H]21 — lower, 5.46%
- O=C(CN1CCc2cncnc2C1)NCCOc1ccccc1 — lower, 50%
- CC(C)OCCN1CCc2cncnc2C1 — lower, 37.1%
- CN(CCCOc1ccccc1)C(=O)CN1CCc2cncnc2C1 — higher, 65.2%
- CS(=O)(=O)c1ccc(OCCCN2CCc3cncnc3C2)cc1 — lower, 12.5%
- O=C(CN1CCc2cncnc2C1)NCCOc1cccc(Cl)c1 — lower, 18.4%
- COCCCN1CCc2cncnc2C1 — lower, 50.6%
- CCOCCN1CCc2cncnc2C1 — lower, 32.3%
- Cc1cccc(OCCNC(=O)CN2CCc3cncnc3C2)c1 — lower, 20.2%
- COc1ccccc1OCCNC(=O)CN1CCc2cncnc2C1 — lower, 20.2%
